Measured values published in the supplement of paper PMC10849652.
About 7,900 targets were measured; listed, in parts, are those with a hit and a random draw of the rest. About 0.6% of all pairs of compound and target were hits.

Experiments:
Experiment in all cases: log2 fold change, soluble protein after heating vs DMSO (PISA); higher = thermal stabilisation; K562 cells, 10 uM, 30 min; active = over 0.2 and 3.5 SD of the protein, either way, in both replicates (recomputed)
IRAK-1-4 Inhibitor I = compound: C1COCCN1CCN2C3=CC=CC=C3N=C2NC(=O)C4=CC(=CC=C4)[N+](=O)[O-] [IRAK-1-4 Inhibitor I]
Outline: (§1)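 Thermal stability values are relative to control samples and come from duplicates. They are expressed as log2 fold changes. For measurement, K562 cells (2×10^6 cells/mL) received 10 μM compound for 30 min, and aliquots were heated for 3 min over 48°C-58°C, pooled, and extracted at 4°C in PBS with 0.5% NP-40. Soluble protein, the supernatant after 21,000xg for 90 min, was quantified by TMTpro 16plex LC-MS/MS with equalised channel sums.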

ibrutinib = compound: C=CC(=O)N1CCC[C@@H](n2nc(-c3ccc(Oc4ccccc4)cc3)c3c(N)ncnc32)C1 [ibrutinib]
Outline: as §1

[1] = compound: CC(=O)c1cnc2ccc(-c3cc(Cl)c(O)c(Cl)c3)nc2c1N[C@H]1CC[C@H](CN(C)C)CC1
Outline: as §1

ralimetinib = compound: CC(C)(C)Cn1c(N)nc2ccc(-c3[nH]c(C(C)(C)C)nc3-c3ccc(F)cc3)nc21 [ralimetinib]
Outline: as §1

[2] = compound: CC(C)(O)CC(=O)NCCn1ccc2ncnc(Nc3ccc(Oc4cccc(C(F)(F)F)c4)c(Cl)c3)c21
Outline: as §1

[3] = compound: CC(C)C1=C2N=C(C=C(N2N=C1)NCC3=CC=CC=C3)NCCCCCCN
Outline: as §1

[4] = compound: CC(C)C[C@@H](C=O)NC(=O)[C@H](CC(C)C)NC(=O)[C@H](CC(C)C)NC(=O)OCc1ccccc1
Outline: as §1

pinometostat = compound: CC(C)N(C[C@H]1O[C@@H](n2cnc3c(N)ncnc32)[C@H](O)[C@@H]1O)[C@H]1C[C@@H](CCc2nc3cc(C(C)(C)C)ccc3[nH]2)C1 [pinometostat]
Outline: as §1

[5] = compound: CC1=C(C(CC(=O)N1)C2=CC=C(C=C2)C(F)(F)F)C(=O)NC3=C(C=C4C(=C3)C=NN4)F
Outline: as §1

[6] = compound: CC1=C(C2=C(C=C1)C(=O)C3=CC=CC=C3N2CCCN)C
Outline: as §1

[7] = compound: CC1=C(C=C(C=C1)NC(=O)C2=CC(=CC=C2)C(C)(C)C#N)NC3=CC4=C(C=C3)N=CN(C4=O)C
Outline: as §1

[8] = compound: CC1=C(C=C(C=C1)NC(=O)C2=CC(=CC=C2)N(C)C)NC(=O)C3=CC=C(C=C3)O
Outline: as §1

[9] = compound: CC1=CC=C(C=C1)SC2=C3C=C(SC3=CN=C2)C(=O)N
Outline: as §1

[10] = compound: CC1=NC(=CC=C1)C2=C(N=C(N2)C(C)(C)C)C3=CC4=NC=CN=C4C=C3
Outline: as §1

Nexturastat A = compound: CCCCN(Cc1ccc(C(=O)NO)cc1)C(=O)Nc1ccccc1 [Nexturastat A]
Outline: as §1

vemurafenib = compound: CCCS(=O)(=O)Nc1ccc(F)c(C(=O)c2c[nH]c3ncc(-c4ccc(Cl)cc4)cc23)c1F [vemurafenib]
Outline: as §1

[11] = compound: CCCS(=O)(=O)Nc1ccc(F)c(C(=O)c2c[nH]c3ncc(Cl)cc23)c1F
Outline: as §1

[12] = compound: CCCc1cc(C)[nH]c(=O)c1CNC(=O)c1cc(-c2ccnc(N3CCN(C)CC3)c2)cc2c1cnn2C(C)C
Outline: as §1

givinostat = compound: CCN(CC)Cc1ccc2cc(COC(=O)Nc3ccc(C(=O)NO)cc3)ccc2c1 [givinostat]
Outline: as §1

barasertib = compound: CCN(CCCOc1ccc2c(Nc3cc(CC(=O)Nc4cccc(F)c4)[nH]n3)ncnc2c1)CCOP(=O)(O)O [barasertib]
Outline: as §1

Measured: log2 fold change

BCLAF1 (UniProt Q9NYF8)
Sequence of UniProt Q9NYF8 (Q9NYF8 whole entry, looked up): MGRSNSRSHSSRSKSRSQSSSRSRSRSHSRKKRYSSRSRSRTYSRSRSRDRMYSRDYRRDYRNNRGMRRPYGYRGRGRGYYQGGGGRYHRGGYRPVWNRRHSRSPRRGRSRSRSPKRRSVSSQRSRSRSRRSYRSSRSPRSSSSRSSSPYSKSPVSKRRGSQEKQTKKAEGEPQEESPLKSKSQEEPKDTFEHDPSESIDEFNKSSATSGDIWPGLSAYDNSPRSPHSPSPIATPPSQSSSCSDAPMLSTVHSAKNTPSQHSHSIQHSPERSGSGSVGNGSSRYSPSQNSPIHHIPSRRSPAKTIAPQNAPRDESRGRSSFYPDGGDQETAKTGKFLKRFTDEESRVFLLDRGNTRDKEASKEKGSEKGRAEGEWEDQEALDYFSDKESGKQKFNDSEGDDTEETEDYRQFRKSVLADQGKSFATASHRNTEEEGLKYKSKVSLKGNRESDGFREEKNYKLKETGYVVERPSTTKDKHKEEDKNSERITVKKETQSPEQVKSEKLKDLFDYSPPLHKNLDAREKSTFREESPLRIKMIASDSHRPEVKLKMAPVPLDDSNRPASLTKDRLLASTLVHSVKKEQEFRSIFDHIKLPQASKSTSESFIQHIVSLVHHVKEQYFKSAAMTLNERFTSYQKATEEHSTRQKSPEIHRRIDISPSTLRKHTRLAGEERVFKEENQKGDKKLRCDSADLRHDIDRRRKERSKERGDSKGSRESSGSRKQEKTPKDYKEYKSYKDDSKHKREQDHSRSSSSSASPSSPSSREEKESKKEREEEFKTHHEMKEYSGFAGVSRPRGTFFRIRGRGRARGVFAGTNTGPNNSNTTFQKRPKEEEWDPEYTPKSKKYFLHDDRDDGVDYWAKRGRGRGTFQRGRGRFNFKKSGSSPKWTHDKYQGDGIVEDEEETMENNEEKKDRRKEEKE
inactive: IRAK-1-4 Inhibitor I -0.265 | ibrutinib 0.016 | ralimetinib 0.124 | [2] 0.094 | [3] -0.353 | [4] -0.027 | pinometostat -0.039 | [5] 0.021 | [6] -0.076 | [7] 0.012 | [8] -0.102 | [9] 0.004 | [10] 0.128 | Nexturastat A 0.098 | vemurafenib 0.225 | [11] 0.097 | [12] 0.009 | givinostat 0.137 | barasertib -0.071
active: [1] -0.503

ATP1A1 (UniProt P05023)
inactive: IRAK-1-4 Inhibitor I 0.071 | ibrutinib 0.03 | [1] 0.007 | ralimetinib -0.029 | [2] -0.006 | [3] 0.182 | [4] -0.002 | pinometostat -0.006 | [5] 0.001 | [6] 0.009 | [7] 0.002 | [8] 0.01 | [9] 0.015 | [10] 0.025 | Nexturastat A -0.019 | vemurafenib 0.017 | [11] 0.005 | [12] 0.068 | givinostat -0.001 | barasertib -0.02

BLOC1S3 (UniProt Q6QNY0)
Sequence of UniProt Q6QNY0 (Q6QNY0 whole entry, looked up): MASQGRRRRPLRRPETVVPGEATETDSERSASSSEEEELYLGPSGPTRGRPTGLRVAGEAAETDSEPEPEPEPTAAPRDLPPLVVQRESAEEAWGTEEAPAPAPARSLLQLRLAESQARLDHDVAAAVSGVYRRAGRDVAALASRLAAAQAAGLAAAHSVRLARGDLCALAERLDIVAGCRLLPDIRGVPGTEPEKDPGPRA
active: [1] 0.427
inactive: IRAK-1-4 Inhibitor I 0.018 | ibrutinib -0.037 | ralimetinib -0.033 | [2] -0.058 | [3] 0.005 | [4] -0.045 | pinometostat -0.041 | [5] -0.01 | [6] 0.076 | [7] -0.03 | [8] 0.049 | [9] 0.046 | [10] 0.052 | Nexturastat A -0.031 | vemurafenib -0.049 | [11] -0.029 | [12] -0.058 | givinostat -0.016 | barasertib 0.021

ACSL5 isoform 3 (UniProt Q9ULC5)
Sequence of UniProt Q9ULC5 (Q9ULC5 whole entry, looked up): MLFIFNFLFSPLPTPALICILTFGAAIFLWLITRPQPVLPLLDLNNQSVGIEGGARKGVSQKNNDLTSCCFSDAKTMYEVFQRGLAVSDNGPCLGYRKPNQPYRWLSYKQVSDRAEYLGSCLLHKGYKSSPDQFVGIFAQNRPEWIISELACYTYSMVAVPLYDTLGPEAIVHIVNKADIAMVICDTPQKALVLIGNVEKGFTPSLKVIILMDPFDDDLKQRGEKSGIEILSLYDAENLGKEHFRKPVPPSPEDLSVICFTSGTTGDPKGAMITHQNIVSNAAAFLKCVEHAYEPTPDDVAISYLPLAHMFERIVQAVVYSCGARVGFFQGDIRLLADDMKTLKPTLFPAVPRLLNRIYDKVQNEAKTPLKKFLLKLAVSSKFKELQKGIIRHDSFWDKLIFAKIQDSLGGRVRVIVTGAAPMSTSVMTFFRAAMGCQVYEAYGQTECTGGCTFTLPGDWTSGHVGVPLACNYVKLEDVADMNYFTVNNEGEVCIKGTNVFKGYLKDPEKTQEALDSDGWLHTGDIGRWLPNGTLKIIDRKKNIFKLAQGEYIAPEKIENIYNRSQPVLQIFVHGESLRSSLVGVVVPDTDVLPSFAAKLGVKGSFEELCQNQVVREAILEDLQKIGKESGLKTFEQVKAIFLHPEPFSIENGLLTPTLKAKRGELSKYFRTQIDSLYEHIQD
inactive: IRAK-1-4 Inhibitor I 0.02 | ibrutinib 0.03 | [1] -0.017 | ralimetinib -0.03 | [2] 0.014 | [4] -0.001 | pinometostat 0.095 | [5] 0.049 | [6] 0.088 | [7] 0.106 | [8] 0.061 | [9] -0.025 | [10] 0.088 | Nexturastat A -0.009 | vemurafenib 0.001 | [11] 0.083 | [12] -0.019 | givinostat -0.023 | barasertib 0.013
active: [3] -0.354

ACO2 (UniProt Q99798)
Sequence of UniProt Q99798 (Q99798 whole entry, looked up): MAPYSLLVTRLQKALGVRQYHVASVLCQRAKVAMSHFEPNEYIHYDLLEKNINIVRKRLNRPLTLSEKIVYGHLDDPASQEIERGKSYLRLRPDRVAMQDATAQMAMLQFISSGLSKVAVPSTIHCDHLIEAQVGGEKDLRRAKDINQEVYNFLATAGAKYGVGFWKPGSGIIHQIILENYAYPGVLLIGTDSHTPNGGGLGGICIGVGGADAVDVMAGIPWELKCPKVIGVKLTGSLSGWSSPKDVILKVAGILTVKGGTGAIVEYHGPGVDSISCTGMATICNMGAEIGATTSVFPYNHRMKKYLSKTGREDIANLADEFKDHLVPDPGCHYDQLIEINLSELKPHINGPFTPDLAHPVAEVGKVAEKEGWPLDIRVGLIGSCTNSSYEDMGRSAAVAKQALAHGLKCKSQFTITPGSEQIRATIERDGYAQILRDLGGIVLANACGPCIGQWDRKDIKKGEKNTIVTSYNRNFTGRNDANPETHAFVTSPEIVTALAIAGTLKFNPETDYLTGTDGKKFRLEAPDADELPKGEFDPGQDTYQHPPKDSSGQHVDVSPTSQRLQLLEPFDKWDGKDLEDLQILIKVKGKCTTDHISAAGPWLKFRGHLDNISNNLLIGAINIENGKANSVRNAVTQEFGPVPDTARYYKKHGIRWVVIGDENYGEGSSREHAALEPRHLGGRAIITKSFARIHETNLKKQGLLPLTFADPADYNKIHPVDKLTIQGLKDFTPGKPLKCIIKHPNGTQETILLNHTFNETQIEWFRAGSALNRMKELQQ
inactive: IRAK-1-4 Inhibitor I 0.023 | ibrutinib 0.025 | [1] -0.016 | ralimetinib -0.019 | [2] -0.068 | [3] -0.058 | [4] -0.022 | pinometostat -0.033 | [5] -0.049 | [6] 0.076 | [7] 0.071 | [8] -0.063 | [9] 0.012 | [10] 0.035 | Nexturastat A -0.073 | vemurafenib 0.055 | [11] 0.027 | [12] -0.003 | givinostat -0.014 | barasertib 0.037

ARMC8 (UniProt Q8IUR7)
Sequence of UniProt Q8IUR7 (Q8IUR7 whole entry, looked up): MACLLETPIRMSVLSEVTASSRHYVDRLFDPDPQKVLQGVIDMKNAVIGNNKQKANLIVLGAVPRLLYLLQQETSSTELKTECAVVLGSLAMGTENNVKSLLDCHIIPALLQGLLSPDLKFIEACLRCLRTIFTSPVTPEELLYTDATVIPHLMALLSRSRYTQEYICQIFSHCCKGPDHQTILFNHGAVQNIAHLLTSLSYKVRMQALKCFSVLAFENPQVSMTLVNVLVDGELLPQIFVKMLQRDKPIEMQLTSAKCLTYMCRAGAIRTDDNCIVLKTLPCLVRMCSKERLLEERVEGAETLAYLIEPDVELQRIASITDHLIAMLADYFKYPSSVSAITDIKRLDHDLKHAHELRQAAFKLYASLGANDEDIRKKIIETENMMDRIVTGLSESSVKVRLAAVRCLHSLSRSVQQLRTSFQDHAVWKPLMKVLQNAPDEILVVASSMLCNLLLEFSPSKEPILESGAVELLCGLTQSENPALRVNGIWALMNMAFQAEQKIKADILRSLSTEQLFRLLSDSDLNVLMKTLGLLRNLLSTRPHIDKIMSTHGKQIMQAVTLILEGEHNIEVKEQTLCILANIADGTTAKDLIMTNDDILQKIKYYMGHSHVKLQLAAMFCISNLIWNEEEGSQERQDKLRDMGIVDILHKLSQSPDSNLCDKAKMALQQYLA
inactive: IRAK-1-4 Inhibitor I -0.025 | ibrutinib -0.017 | [1] 0.036 | ralimetinib 0.084 | [2] -0.011 | [3] -0.01 | [4] -0.093 | pinometostat -0.021 | [5] -0.025 | [6] -0.07 | [7] 0.017 | [8] 0.039 | [9] -0.049 | [10] 0.006 | Nexturastat A -0.002 | vemurafenib -0.017 | [11] 0.027 | [12] 0.065 | givinostat 0 | barasertib -0.025

ATP12A isoform 2 (UniProt P54707)
Sequence of UniProt P54707 (P54707 whole entry, looked up): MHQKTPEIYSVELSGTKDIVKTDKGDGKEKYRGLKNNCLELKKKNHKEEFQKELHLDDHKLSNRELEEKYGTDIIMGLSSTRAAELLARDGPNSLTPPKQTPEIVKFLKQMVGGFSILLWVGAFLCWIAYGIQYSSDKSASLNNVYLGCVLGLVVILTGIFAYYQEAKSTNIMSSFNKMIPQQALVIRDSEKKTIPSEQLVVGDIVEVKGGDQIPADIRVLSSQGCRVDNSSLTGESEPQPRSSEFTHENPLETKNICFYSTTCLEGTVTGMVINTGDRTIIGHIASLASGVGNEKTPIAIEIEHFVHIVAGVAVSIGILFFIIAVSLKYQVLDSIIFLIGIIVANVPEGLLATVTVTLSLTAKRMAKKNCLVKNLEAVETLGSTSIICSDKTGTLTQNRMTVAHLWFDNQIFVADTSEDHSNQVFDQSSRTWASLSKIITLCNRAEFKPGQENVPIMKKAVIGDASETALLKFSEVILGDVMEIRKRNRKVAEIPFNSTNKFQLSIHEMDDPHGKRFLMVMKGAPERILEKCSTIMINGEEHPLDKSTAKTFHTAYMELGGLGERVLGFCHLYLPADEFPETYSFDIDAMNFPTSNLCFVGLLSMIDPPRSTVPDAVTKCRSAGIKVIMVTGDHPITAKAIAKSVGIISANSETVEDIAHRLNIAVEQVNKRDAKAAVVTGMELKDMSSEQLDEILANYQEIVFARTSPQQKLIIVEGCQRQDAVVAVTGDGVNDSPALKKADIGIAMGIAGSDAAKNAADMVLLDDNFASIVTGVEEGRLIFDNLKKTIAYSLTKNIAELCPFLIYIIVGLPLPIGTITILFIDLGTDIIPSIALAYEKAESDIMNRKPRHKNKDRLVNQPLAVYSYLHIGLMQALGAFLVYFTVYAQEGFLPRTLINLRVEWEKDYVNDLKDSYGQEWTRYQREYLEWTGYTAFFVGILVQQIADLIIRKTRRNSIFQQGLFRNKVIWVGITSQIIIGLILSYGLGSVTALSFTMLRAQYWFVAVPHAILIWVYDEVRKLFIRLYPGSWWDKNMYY
inactive: IRAK-1-4 Inhibitor I 0.013 | ibrutinib 0.009 | [1] -0.033 | ralimetinib -0.031 | [2] -0.036 | [3] 0.162 | [4] -0.005 | pinometostat -0.03 | [5] -0.02 | [6] 0.086 | [7] -0.001 | [8] -0.006 | [9] 0 | [10] 0.005 | Nexturastat A -0.132 | vemurafenib -0.03 | [11] -0.072 | [12] -0.021 | givinostat -0.009 | barasertib 0.015

ARHGAP1 (UniProt Q07960)
Sequence of UniProt Q07960 (Q07960 whole entry, looked up): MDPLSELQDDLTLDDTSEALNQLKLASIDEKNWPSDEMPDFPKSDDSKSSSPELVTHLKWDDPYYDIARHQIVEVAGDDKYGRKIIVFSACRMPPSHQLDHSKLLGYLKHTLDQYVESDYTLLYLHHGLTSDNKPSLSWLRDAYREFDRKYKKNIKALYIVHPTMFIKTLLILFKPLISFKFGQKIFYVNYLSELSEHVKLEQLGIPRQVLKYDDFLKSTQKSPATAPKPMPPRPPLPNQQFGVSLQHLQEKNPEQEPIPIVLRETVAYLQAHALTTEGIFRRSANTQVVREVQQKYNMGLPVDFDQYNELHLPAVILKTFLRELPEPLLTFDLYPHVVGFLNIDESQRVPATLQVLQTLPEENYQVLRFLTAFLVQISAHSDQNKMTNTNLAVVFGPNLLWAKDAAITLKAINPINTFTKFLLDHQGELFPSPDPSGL
inactive: IRAK-1-4 Inhibitor I 0.025 | ibrutinib -0.014 | [1] -0.049 | ralimetinib -0.022 | [2] -0.014 | [3] 0.162 | [4] 0.023 | pinometostat 0 | [5] -0.011 | [6] -0.014 | [7] -0.024 | [8] -0.022 | [9] -0.009 | [10] 0.012 | Nexturastat A 0.03 | vemurafenib 0.002 | [11] 0.052 | [12] -0.018 | givinostat -0.014 | barasertib 0.006

BRK1 isoform 2 (UniProt Q8WUW1)
Sequence of UniProt Q8WUW1 (Q8WUW1 whole entry, looked up): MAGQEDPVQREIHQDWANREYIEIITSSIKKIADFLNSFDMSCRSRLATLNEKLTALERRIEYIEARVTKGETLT
inactive: IRAK-1-4 Inhibitor I -0.026 | ibrutinib -0.004 | [1] -0.045 | ralimetinib -0.037 | [2] -0.018 | [3] 0.058 | [4] -0.053 | pinometostat -0.157 | [5] 0.064 | [6] 0.145 | [7] -0.055 | [8] -0.076 | [9] 0.103 | [10] 0.069 | Nexturastat A -0.02 | vemurafenib 0.044 | [11] -0.004 | [12] 0.002 | givinostat 0.022 | barasertib 0.032
